The source made the active and inactive calls.

A short description of assay [1]: A549 cell viability effects, profiling panel, calcein-AM fluorescence, 48 h, basal (AID 1162). Conditions: higher = more signal.
The nature of assay [2]: adipocyte viability effects, profiling panel, cell-based, 3T3-L1 adipocytes, calcein-AM fluorescence, 48 h, basal (AID 1163). The note with it: 3T3-L1 adipocytes viability, higher = more signal.
Assay [3] is described as follows: HepG2 cell viability effects, profiling panel, calcein-AM fluorescence, 48 h, basal (AID 1164). Conditions: higher = more signal.
A short description of assay [4]: MM1S cell viability effects, profiling panel, calcein-AM fluorescence, 48 h, basal (AID 1165).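 Further: viability of MM1S multiple myeloma cells under basal unstimulated conditions.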 The note with it: higher = more signal.
Assay [5] is described as follows: basal RPMI8226 viability, no added stimulus, profiling panel, cell-based, calcein-AM fluorescence, 48 h, PK04 Diversity Set (AID 1166).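 Further: cells grown under basal conditions without added stimulus.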 The note with it: RPMI8226 myeloma viability, higher = more signal.
Assay [6] can be described thus: basal HepG2 mitochondrial membrane potential changes, profiling panel, cell-based, JC-1 fluorescence, 24 h, 100 nL compound (AID 1167). The note with it: higher = more signal.
A short description of assay [7]: basal 3T3-L1 adipocyte mitochondrial potential changes, profiling panel, cell-based, JC-1 fluorescence, 3T3-L1 adipocytes, 24 h, 100 nL compound (AID 1168). Conditions: JC-1 mitochondrial fluorescence, higher = more signal, called active from +8 up or from −8 down.
The nature of assay [8]: basal RPMI8226 mitochondrial membrane potential changes, profiling panel, cell-based, JC-1 fluorescence, 24 h, 100 nL compound (AID 1169). The note with it: RPMI8226 myeloma, JC-1 mitochondrial potential fluorescence, higher = more signal.
Assay [9] can be described thus: basal MM1S mitochondrial membrane potential changes, profiling panel, cell-based, JC-1 fluorescence, 24 h, 100 nL compound (AID 1170). The note with it: higher = more signal.
Assay [10] can be described thus: A549 lung cancer cell viability effects, profiling panel, resazurin fluorescence, 24 h, PK04 Diversity Set (AID 1171). The note with it: higher = more signal, called active from +8 up or from −8 down.
Further: test concentration not given here.

Turning to `CO[C@H]1COC(=O)[C@H](C)NC(=O)CC=C[C@@H](C)[C@H](NS(=O)(=O)c2ccc(C)cc2)COC(=O)[C@@H](OCc2ccccc2)C=C[C@@H]1C`, the z-score in [1] was 0.0987; in [2], 0.901; in assay [3] it was 0.0331; in [4], -0.31; in [5] it was 0.102; in assay [6], 1.04. Moreover, the z-score in [7] was 0.315 (inactive); in assay [8] it was -0.729; in [9], 1.02; in [10] it was 0.559 (inactive).

Take `CCOC(=O)C1=CC[C@@H](c2ccc(-c3ccc(OCc4ccccc4)cc3)c(OC)c2)N(S(=O)(=O)c2ccc(C)cc2)[C@H]1c1ccccc1`: the z-score was -0.603 in assay [1]; -0.416 in assay [2]; 0.418 in [3]; -1.23 in [4]; -0.119 in [5]; 4.16 in assay [6]. For the same compound, the z-score was 0.51 (inactive) in assay [7], -0.161 in assay [8], -1.54 in assay [9] and 0.751 (inactive) in assay [10].

On to `Cc1ccc(S[C@]2(C(=O)NC(C)C)CC(=O)N(C3Cc4ccccc4C3)[C@@H]2c2ccc(CO)cc2)cc1`, for which the z-score in assay [1] is 0.0188; in [2] it was 2.29; in assay [3], 0.0794; in assay [4] it was 0.549; in assay [5], -1.02; in assay [6] it was 0.0355. The z-score in [7] is -0.636 (inactive); in [8] it was 0.758; in [9], 0.643; in assay [10] it was -0.0208 (inactive).

For the compound `C=CCNC(=O)[C@H]1[C@@H]2C(=O)O[C@@H](c3ccccc3)[C@@H](c3ccccc3)N2[C@@H](c2ccccc2OCCO)[C@]12C(=O)N(C(=O)OCCOC)c1ccc(C#CCNC(N)=O)cc12`, the z-score was 0.883 in [1]; 1.68 in assay [2]; -0.127 in [3]; -1.13 in assay [4]; -0.66 in [5]; 0.208 in assay [6]. In addition, the z-score in assay [7] is 1.39 (inactive); in assay [8] it was -0.711; in [9], -0.616; in assay [10] it was 1.13 (inactive).

As to `CCCC/C=C/[C@H]([C@@H](O)Cc1ccccc1)N(CC#Cc1ccccc1)Cc1ccccc1Br`, the z-score was 1.44 in assay [1]; -0.0982 in assay [2]; 0.632 in [3]; 0.558 in [4]; 0.0649 in assay [5]; 0.427 in [6]. Moreover, the z-score in [7] is 0.519 (inactive); in assay [8], -0.462; in assay [9], -0.435; in [10] it was 2.84 (inactive).

As to `C[C@]1(C(=O)NCc2ccccc2)c2ccccc2C(=O)N(Cc2cc(C(F)(F)F)cc(C(F)(F)F)c2)[C@H]1c1ccc(CO)cc1`, the z-score is 0.0361 in [1]; 1.95 in [2]; 0.292 in assay [3]; -0.951 in [4]; -1.46 in assay [5]; 1.07 in assay [6]. Further, the z-score was -0.122 (inactive) in assay [7], -0.155 in assay [8], -0.177 in [9] and 0.805 (inactive) in assay [10].

As for `COCCCNC(=O)[C@@]1(c2ccc([N+](=O)[O-])cc2)CC(=O)N(C2CCCCC2)[C@@H]1c1ccc(CO)cc1`, the z-score in [1] was 0.286; in assay [2], 0.0134; in assay [3] it was 0.366; in [4] it was -0.214; in [5] it was -0.0968; in assay [6], 0.437. For the same compound, the z-score in assay [7] is -0.605 (inactive); in assay [8], 0.00327; in assay [9] it was 0.509; in [10], 0.902 (inactive).

As for `CCCCCCc1nc(C2CC2)c(C)c2c1[Si](C(C)C)(C(C)C)OC2`, the z-score in [1] was 0.632; in [2], 2.88; in assay [3], -0.693; in assay [4], -0.155; in assay [5], -0.499; in assay [6], 0.366. Besides, the z-score in assay [7] is 1.56 (inactive); in assay [8], 0.296; in [9], 0.419; in assay [10], -0.207 (inactive).

With `COc1cccc([C@@H]2[C@@H](C)CC[C@H]3C(=O)N(C)[C@@H](C(C)C)C(=O)N23)c1`, the z-score in [1] is 0.908; in assay [2], 0.323; in assay [3], 0.445; in assay [4] it was 0.344; in [5], 1.44; in [6], 0.0824. The z-score in assay [7] is 0.517 (inactive); in assay [8], -0.338; in [9] it was 0.64; in assay [10] it was 0.65 (inactive).

In the case of `C[C@@H]1CC[C@H]2C(=O)N3[C@@H](CC[C@@H](C)[C@@H]3c3cccc(N4CCOCC4)c3)C(=O)N2[C@H]1c1cccc(N2CCOCC2)c1`, the z-score in [1] was 0.197; in assay [2] it was 1.3; in [3] it was -0.894; in [4], 0.467; in assay [5], -0.267; in assay [6], 1.03. Also, the z-score in assay [7] was 0.543 (inactive); in [8], -0.685; in assay [9] it was 0.713; in assay [10] it was 1.05 (inactive).

In the case of `COC(=O)C[C@H]1O[C@]2(C(=O)N(C)c3ccccc32)[C@@H](C)[C@@H]1[Si](C)(C)c1ccc(OC)cc1`, the z-score in [1] was -0.437; in assay [2], 2.54; in [3], -0.125; in [4] it was -0.128; in assay [5], -2.98; in assay [6] it was 0.441. Further, the z-score in assay [7] was 1.24 (inactive); in assay [8] it was -0.636; in assay [9], 1.05; in assay [10], -0.767 (inactive).

Consider `COC(=O)C(CC#Cc1ccc2c(c1)[C@]1(C(=O)N2)[C@H](C(=O)N2CCCCCCC2)[C@H]2C(=O)O[C@H](c3ccccc3)[C@H](c3ccccc3)N2[C@@H]1c1ccc(O)cc1)C(=O)OC`, for which the z-score in assay [1] was 0.654; in [2], 1.27; in assay [3] it was 0.294; in assay [4] it was -1.25; in assay [5] it was -0.248; in [6], -0.21. Moreover, the z-score in assay [7] was -0.0509 (inactive); in assay [8], 0.145; in [9], -1.15; in [10], -0.429 (inactive).

For `C=CCN1C(=O)[C@]2(O[C@H](CCn3cc(CCO)nn3)[C@@H]([Si](C)(C)c3ccc(OC)cc3)[C@@H]2C)c2cc(NC(=O)c3ccc(OC)cc3)ccc21`, the z-score in assay [1] was -0.423; in assay [2], 0.727; in assay [3], -0.792; in assay [4] it was -2.7; in assay [5], -4.31; in [6] it was 3.04. Moreover, the z-score in assay [7] is 1.61 (inactive); in assay [8], -1.09; in assay [9], 0.122; in assay [10], -2.65 (inactive).

With `COC(=O)C1=CC(c2ccc(CO)cc2)=CC(c2cccs2)N(Cc2cccc(OC(F)(F)F)c2)C=C1C(=O)OC` (stereo not given), the z-score is -0.425 in assay [1]; 0.531 in [2]; -0.282 in assay [3]; -1.63 in assay [4]; -2.08 in [5]; -0.908 in [6]. The z-score in assay [7] was -1.25 (inactive); in assay [8] it was -0.838; in assay [9] it was -0.459; in assay [10] it was -0.0711 (inactive).

As for `O=C1O[C@H](c2ccccc2)[C@H](c2ccccc2)N2[C@H]1[C@@H](C(=O)Nc1nc3ccccc3s1)[C@]1(C(=O)Nc3ccc(C#CC4(O)CCCCCC4)cc31)[C@H]2c1ccc(O)cc1`, the z-score in assay [1] was -0.0457; in assay [2], 0.6; in assay [3], -0.0827; in [4], -2.98; in assay [5] it was -4.08; in assay [6], -3.62. The z-score is -2.4 (inactive) in assay [7], -1.14 in assay [8], -0.676 in assay [9] and -0.318 (inactive) in [10].

In the case of `C=C(COC)/C(=C/C[C@@H](OC(C)=O)c1cccc(OCCO)c1)c1cc(C(=O)OC)ccc1OC`, the z-score in assay [1] was 1.1; in [2] it was -0.412; in assay [3], 0.409; in assay [4], -1.29; in assay [5] it was 0.0922; in [6], 3.3. The z-score is 1.2 (inactive) in assay [7], 0.127 in [8], -0.466 in assay [9] and 1.49 (inactive) in assay [10].

The values are drawn from PubChem BioAssay.
